Our source for the max response and Potency values is PubChem BioAssay (NCATS).

“And” between values parts separate entries of the source, which are not always exact repeats. Equal values may be shown once. Results filed as inconclusive are left out. A number with no mark means an inactive call. The source made the active and inactive calls. Calls come from the whole dose curve; as a rule, active = well fitted curve in the direction sought with a large enough effect; inconclusive = small, poorly fitted or top-dose-only effect, or another doubt; inactive = no such curve, though single readings can be large or run the other way.
% is set by controls: 0 for no effect and ±100 for the full control effect; potency is the fitted concentration of half-maximal effect.

The test in a line: qHTS Assay for Identifying Gametocytocidal Compounds (AID 743244).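 For max response: actives lower the fluorescent signal which means gametocytes are killed.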 The settings on record: P. falciparum 3D7 stage III-V gametocytes, alamarBlue, 72 h; max response: stronger effect = lower value. The gist of the method:
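3D7 gametocytes, stages III–V, 20,000/well; cpd 72 h, 37 °C/5% CO2; + alamarBlue 24 h; fluor. Ex 525/Em 598.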
(In general: qHTS replaces the single test concentration by a dilution series.)
As for `C(=C\c1ccccc1)/CN1CCN(C(c2ccccc2)c2ccccc2)CC1`, the max response was -4.21% and 5.87%. Still for that read-out and setting: for `CCCN(CCC)C(=O)C(CCC(=O)O)NC(=O)c1ccccc1` (centres undefined) the value was 9.09% and 23.8%. Still for that read-out and setting: the result for `COCCCC/C(=N\OCCN)c1ccc(C(F)(F)F)cc1` reads 20.1%; that for `C[N+](C)(C)CCOC(N)=O`, 20.5% and 14.2%. On the same count and under the same terms, the result for `CCNC(=O)N1CCN(CCCC(c2ccc(F)cc2)c2ccc(F)cc2)CC1` reads -23% and -10.4%; that for `CCCCCN(CCCCC)C(=O)C(CCC(=O)O)NC(=O)c1ccc(Cl)c(Cl)c1` (centres undefined), 10.8% and 16.9%.

With `CNCCC(Oc1ccccc1OC)c1ccccc1` (centres undefined), the max response is 19.3%.

Regarding `COc1cc(C(=O)OCCCN2CCCN(CCCOC(=O)c3cc(OC)c(OC)c(OC)c3)CC2)cc(OC)c1OC`, the max response is -8.17% and 18.7%. Still for that read-out and setting: the result for `CC(C)(C)NCC(O)c1cc(O)cc(O)c1` (centres undefined) reads -9.6% and 12.9%; that for `CCN(CC)CCNC(=O)c1cc(S(C)(=O)=O)ccc1OC`, -4.07%. On the same count and under the same terms, for `O=C(CCCN1CCC(O)(c2cccc(C(F)(F)F)c2)CC1)c1ccc(F)cc1` the value was 20%; for `COc1ccc(CCN(C)CCCC(C#N)(c2cc(OC)c(OC)c(OC)c2)C(C)C)cc1OC` (centres undefined), 12.4% and 4.11%. Still for that read-out and setting: the result for `Cc1nc2c([nH]1)c(=O)n(C)c(=O)n2Cc1ccco1` reads -4.35% and 2.16%. On to `C[n+]1cc2c3c(ccc2c2ccc4cc5c(cc4c21)OCO5)OCO3`, for which the Potency is 3.16 µM (active). `CCOC(=O)C1=C(C)NC(C)=C(C(=O)OC)C1c1cccc([N+](=O)[O-])c1` (centres undefined): the max response was 5.7%. Same read-out and setting: the result for `CN(C)C/C=C(/c1ccc(Br)cc1)c1cccnc1` reads -5.39% and -10%; that for `CN(C)CCOC(=O)COc1ccc(Cl)cc1`, 11% and 8.28%; that for `CCCN(CCC)CCc1cccc2c1CC(=O)N2`, 3.57% and 20.6%. Same read-out and setting: for `CN/C(=C\[N+](=O)[O-])NCCSCc1ccc(CN(C)C)o1` the value was 33.4%; for `CCCC(C(=O)OCCN(CC)CC)(c1ccccc1)c1ccccc1`, -0.916%. Same read-out and setting: the result for `CN(C)CC/C=C1\c2ccccc2COc2ccccc21` reads 1.05% and 7.48%; that for `NC(=O)c1cn(Cc2c(F)cccc2F)nn1`, 3.65% and -7.75%; that for `C[N+](C)(C)CCOC(=O)CCC(=O)OCC[N+](C)(C)C`, 0.123% and 29.2%.

Regarding `O=C(O)CP(=O)(O)O`, the max response is -7.11% and 18.5%.
